This is an account of results in PubChem BioAssay (NCATS).

Records with an inconclusive call do not appear. The source made the active and inactive calls. Unless noted, calls follow the shape of the dose curve; as a rule, active = well fitted inhibition curve with a large enough effect; inconclusive = small, poorly fitted or top-dose-only effect; inactive = flat fitted curve, though single readings scatter.

Assay [1] is described as follows: qHTS drug screen for cell cycle checkpoint inhibitors in PARPi-resistant BRCA-mutant ovarian cancer cell lines. (AID 1963452; calls by dose curve). Conditions: PEO1/OlaR viability, CellTiter-Glo luminescence, 96 h, stronger effect = lower value. The procedure, abridged:
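PEO1, PEO4 and PEO1/OlaR ovarian cancer cells, 600 per well, exposed 96 h at 37C to a dilution series. Viability read by CellTiter-Glo luminescence, normalized to DMSO and empty wells; activity summarized as Z-AUC.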
For orientation: In qHTS, concentration-response curves come from the screen itself.

The test system of the next assay is 7G8. The assay is described as follows: qHTS profiling for inhibitors of Plasmodium falciparum proliferation (AID 504749). Also: nearly all actives have a fitted effect of over 60% in size. Also: potency is read from the fitted curve at half-maximal effect.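 As to activity, negative = inhibition: 0% = DMSO vehicle and full inhibition = artemisinin control.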 Particulars: P. falciparum in erythrocytes, SYBR Green DNA, 72 h; series mostly up to 28.7 µM. The procedure, abridged:
(§1)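 SYBR Green fluorescence of parasite DNA, read after lysis and overnight dark incubation, measured growth over 72 h in erythrocyte culture at 0.3% parasitemia and 2.5% hematocrit. Data normalised to DMSO and 0.29 uM artemisinin, with plate-drift correction.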

A further assay relates to AS120. The description is as above. Conditions: P. falciparum in erythrocytes, SYBR Green DNA, 72 h; series mostly up to 28.7 µM. The procedure, abridged: as §1
Assay [2] can be described thus: qHTS for identification of novel therapeutic agents for treatment of microphthalmiaassociated transcription factor (MiT) renal cell carcinoma (RCC) (AID 1963991). Particulars: CellTiter-Glo, 48 h, stronger effect = lower value. The procedure, abridged:
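Viability of three TFE3-fusion renal carcinoma lines measured by CellTiter-Glo after 48 h treatment with each of 1912 compounds at 11 concentrations. Responses scaled between DMSO (100%) and empty wells (0%) before curve fitting.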

Assay [3] can be described thus: qHTS profiling for inhibitors of Plasmodium falciparum proliferation (AID 504749). Also: nearly all actives have a fitted effect of over 60% in size. Also: potency is read from the fitted curve at half-maximal effect.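 As to activity, negative = inhibition: 0% = DMSO vehicle and full inhibition = artemisinin control.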 Conditions: P. falciparum in erythrocytes, SYBR Green DNA, 72 h. The procedure, abridged: as §1
Another assay has as its system AA1029. Described as above. Particulars: P. falciparum in erythrocytes, SYBR Green DNA, 72 h; series mostly up to 28.7 µM. The procedure, abridged:
as §1

The next assay relates to ATS189. The description is as above. Conditions: P. falciparum in erythrocytes, SYBR Green DNA, 72 h; series mostly up to 28.7 µM. In a few lines: as §1
For a further assay, the system named is 3D7. The assay is described as above. Conditions: P. falciparum in erythrocytes, SYBR Green DNA, 72 h; series mostly up to 28.7 µM. The procedure, abridged: as §1
Setting [4] is: measured here: PEO1 parental Z-AUC.
The mark [5] stands for this setting: TFE3-RCC UOK109 viability, measured here: UOK109 Z-AUC.
Setting [6] is: TFE3-RCC viability, measured here: UOK124 Z-AUC.
[7] abbreviates: TFE3-RCC viability, measured here: UOK145 Z-AUC.
The mark [8] stands for this setting: at 28.7 µM (top of the series), parasite line A.
Where [9] appears, read: at 28.7 µM (top of the series), parasite line B.
The mark [10] stands for this setting: at 12.8 µM (top of the series), parasite line A.
[11] abbreviates: at 12.8 µM (top of the series), parasite line B.

Consider `CC1(CN2CCC(n3c(=O)[nH]c4ccccc43)CC2)OCc2ccccc2-n2cccc21` (stereo not given), for which the Z-AUC in assay [1] was 1.14 (inactive); in assay [1] (setting [4]), 0.846; in assay [1] (measured here: PEO4 Z-AUC) it was 0.865. Besides, the figures for the Potency in the assay with 7G8 and with AS120 were 3.16 µM (active) and 10 µM (active), respectively.
Consider `NCCc1cnc[nH]1`, for which the z-score was -0.102 in assay [2] (setting [5]), 0.743 in assay [2] (setting [6]) and 0.389 in assay [2] (setting [7]). In addition, the activity, negative = inhibition in assay [3] (setting [8]) is 7.72% (inactive); in assay [3] (setting [9]), 10.7% (inactive). The Potency result in the assay with 7G8, in the assay on AA1029, in the assay on AS120 and in the assay on ATS189 was “inactive” throughout.
Consider `CC1(C)O[C@H]2CC(=O)OC[C@]23[C@H]2CC[C@@]4(C)[C@H](c5ccoc5)OC(=O)[C@H]5O[C@]54[C@]2(C)C(=O)C[C@@H]13`, for which the z-score is 0.617 in assay [2] (setting [5]), 0.649 in assay [2] (setting [6]) and 1.11 in assay [2] (setting [7]).
As to `Clc1ccccc1C(c1ccccc1)(c1ccccc1)n1ccnc1`, the Z-AUC was -0.839 (inactive) in assay [1], -1.06 in assay [1] (setting [4]) and -0.849 in assay [1] (measured here: PEO4 Z-AUC). In addition, the Potency was 0.631 µM (active) in assay [3] (parasite line A); 0.708 µM (active) in assay [3] (parasite line B); 0.891 µM (active) with AA1029; 0.178 µM (active) in the assay on AS120; 0.708 µM (active) in the assay on ATS189.
Regarding `CN(CCOc1ccc(NS(C)(=O)=O)cc1)CCc1ccc(NS(C)(=O)=O)cc1`, the z-score in assay [2] (setting [5]) came out at 0.684; in assay [2] (setting [6]), 0.913; in assay [2] (setting [7]), 0.774. For the same compound, the results for the activity, negative = inhibition in assay [3] (setting [8]) and in assay [3] (setting [9]) were 1.37% (inactive) and 5.56% (inactive), respectively. Further, the Potency result in the assay on 3D7, with 7G8, with AA1029, with AS120 and with ATS189 was “inactive” throughout.
`O=c1[nH]cc(F)c(=O)[nH]1`: the values for the Z-AUC in assay [1], in assay [1] (setting [4]) and in assay [1] (measured here: PEO4 Z-AUC) were 0.953 (inactive), 0.582 and 0.136, respectively. For the same compound, the activity, negative = inhibition in assay [3] (setting [9]) is -26.3% (inactive). Besides, in the assay with 7G8, the Potency is 12.6 µM (active). Further, the Potency result with ATS189 was “inactive”.
Consider `CCCCc1oc2ccccc2c1C(=O)c1cc(I)c(OCCN(CC)CC)c(I)c1`, for which the Z-AUC in assay [1] is -0.673 (inactive); in assay [1] (setting [4]), -0.649; in assay [1] (measured here: PEO4 Z-AUC), -0.00161. Further, the Potency is 4.47 µM (active) in assay [3] (parasite line A); 2.82 µM (active) in assay [3] (parasite line B); 3.16 µM (active) with 7G8; 6.31 µM (active) in the assay on AA1029; 3.55 µM (active) with AS120; 5.62 µM (active) in the assay on ATS189.
Take `Nc1nc2c(ncn2COC(CO)CO)c(=O)[nH]1`: the values for the activity, negative = inhibition in assay [3] (setting [10]) and in assay [3] (setting [11]) were -0.332% (inactive) and 8.95% (inactive), respectively. The Potency result with 3D7, in the assay with 7G8, in the assay with AA1029, with AS120 and with ATS189 was “inactive” in each case.
Turning to `CC(C(=O)O)c1cccc(C(=O)c2ccccc2)c1` (stereo not given), the z-score was 0.978 in assay [2] (setting [5]), 0.474 in assay [2] (setting [6]) and 0.0276 in assay [2] (setting [7]).
Turning to `CN(C)C(=N)N=C(N)N`, the z-score in assay [2] (setting [5]) was determined as 0.797; in assay [2] (setting [6]), 1.58; in assay [2] (setting [7]) it was 0.981. The activity, negative = inhibition in assay [3] (setting [10]) is 11.7% (inactive); in assay [3] (setting [11]), 23.8% (inactive). Besides, the Potency entry with 3D7, with 7G8, in the assay with AA1029 and in the assay with ATS189 was “inactive” each time.
With `Cn1ccc2cc3c(cc21)CCN3C(=O)Nc1cccnc1`, the Z-AUC in assay [1] is 0.66 (inactive); in assay [1] (setting [4]) it was 0.473; in assay [1] (measured here: PEO4 Z-AUC), 0.355. Further, the Potency in the assay on 7G8 was 8.91 µM (active).
`NC(=O)NO`: the figures for the activity, negative = inhibition in assay [3] (setting [8]) and in assay [3] (setting [9]) were 16% (inactive) and 12.9% (inactive), respectively. Further, the Potency entry with 3D7, in the assay on 7G8, in the assay with AA1029, with AS120 and with ATS189 was “inactive” throughout.
Consider `Cc1cc(C(C)(C)C)c(O)c(C)c1CC1=NCCN1`, for which the z-score is 0.384 in assay [2] (setting [5]), 0.625 in assay [2] (setting [6]) and 1.63 in assay [2] (setting [7]). The activity, negative = inhibition in assay [3] (setting [8]) was -4.77% (inactive); in assay [3] (setting [9]) it was -3.69% (inactive). Also, the Potency entry in the assay on 3D7, in the assay with 7G8, in the assay on AA1029, in the assay on AS120 and with ATS189 was “inactive” each time.
